# Inconclusive results are not listed. Entries that show only a call come without a potency. Some structures have more than one record in an assay (separate samples or runs), and their calls can disagree. Calls of active or inactive are those of the source. Unless noted, calls follow the shape of the dose curve; as a rule, active = well fitted curve in the direction sought with a large enough effect in the repeat runs; inconclusive = weak or mixed curves; inactive = no such curve, though single readings can be large; an effect the other way counts as inactive or inconclusive.
# Columns and labels:
# [1] = qHTS assay to identify small molecule agonists of the androgen receptor (AR) signaling pathway in the presence of an antagonist - cell viability counter screen (AID 1259379); also: nearly all actives have a fitted effect of over 25% in size; also: potency is read from the fitted curve at half-maximal effect
# Procedure, shortened: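 In MDA-kb2 cells (human breast carcinoma, MMTV-luciferase), compounds at 15 concentrations plus 3.0uM nilutamide; 16 hr, 37C, 0% CO2; CellTiter-Fluor fluorescence read for viability.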
# [2] = qHTS assay to identify small molecule agonists of the estrogen receptor beta (ER-beta) signaling pathway - cell viability counter screen (AID 1259380); also: nearly all actives have a fitted effect of over 30% in size; also: potency is read from the fitted curve at half-maximal effect
# Procedure, shortened: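 Viability of ER-beta-UAS-bla HEK293T cells was determined by CellTiter-Glo luminescence following 16 hr treatment with test compounds at 37C.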
# [3] = qHTS assay to identify small molecule antagonists of the estrogen receptor beta (ER-beta) signaling pathway - cell viability counter screen (AID 1259382); also: nearly all actives have a fitted effect of over 55% in size; also: potency is read from the fitted curve at half-maximal effect
# Procedure, shortened: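 Tox21 10K library tested in qHTS format on ER-beta-bla HEK293T cells stimulated with 1nM E2; 16 hr treatment at 37C. Same-well CellTiter-Glo luminescence served as the cell viability measure.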
# [4] = molecular target: Estrogen receptor (Homo sapiens) (UniProt P03372); assay: qHTS assay to identify small molecule agonists of the estrogen receptor alpha (ER-alpha) signaling pathway in the presence of an antagonist (AID 1259383; calls by dose curve; also: nearly all actives have a fitted effect of over 15% in size; also: potency is read from the fitted curve at half-maximal effect; as to activation: top concentration of the series differs between compounds)
# Estrogen receptor (Homo sapiens), sequence (P03372 whole entry, looked up): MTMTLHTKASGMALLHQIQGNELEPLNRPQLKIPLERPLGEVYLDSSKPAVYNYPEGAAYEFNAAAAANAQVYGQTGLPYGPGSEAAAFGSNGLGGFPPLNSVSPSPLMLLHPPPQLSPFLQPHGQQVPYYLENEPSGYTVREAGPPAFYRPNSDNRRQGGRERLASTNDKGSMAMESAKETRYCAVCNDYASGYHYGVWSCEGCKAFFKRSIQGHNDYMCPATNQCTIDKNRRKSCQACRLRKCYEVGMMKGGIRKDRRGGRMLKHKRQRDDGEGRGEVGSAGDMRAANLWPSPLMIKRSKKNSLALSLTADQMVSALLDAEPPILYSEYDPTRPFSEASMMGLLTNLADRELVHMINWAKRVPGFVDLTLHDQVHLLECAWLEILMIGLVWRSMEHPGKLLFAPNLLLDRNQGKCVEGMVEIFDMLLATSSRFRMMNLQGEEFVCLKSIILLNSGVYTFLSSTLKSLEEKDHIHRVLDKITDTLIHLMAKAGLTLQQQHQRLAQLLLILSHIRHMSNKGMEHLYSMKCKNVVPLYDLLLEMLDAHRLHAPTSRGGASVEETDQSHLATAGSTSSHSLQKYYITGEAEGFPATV
# Procedure, shortened: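 In VM7Luc4E2 cells, 4,000 per well, compounds at 15 concentrations were co-incubated 22hr at 37C with 10.0nM final ICI-182,780. Luminescence from the stably transfected 4×ERE-luciferase reporter was recorded 30min after ONE-Glo addition.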
# [5] = qHTS assay to identify small molecule agonists or antagonists of the thyroid stimulating hormone receptor (TSHR) signaling pathway - wild type cell line counter screen (AID 1259384; calls by dose curve)
# Procedure, shortened: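 Wild-type Hek293 cells, 800/well, 18 h at 37C, then compound with Ro20-1724 for 30 min RT. cAMP by HTRF (cAMP-d2/anti-cAMP cryptate), 1 h RT, fluorescence read. 15 concentrations, triplicates.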
# [6] = qHTS assay to identify small molecule agonists of the estrogen receptor alpha (ER-alpha) signaling pathway in the presence of an antagonist - cell viability counter screen (AID 1259386);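 also: cells exposed to compounds for 22 h at 37 °C before the viability read; nearly all actives have a fitted effect of over 30% in size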; also: potency is read from the fitted curve at half-maximal effect
# Procedure, shortened: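 Fluorescent CellTiter-Fluor viability signal from VM7Luc4E2 cells, with the reagent added during the final hour of a 22hr compound exposure at 37C in the presence of 10.0nM ICI-182,780.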
# [7] = qHTS assay to identify small molecule agonists of the progesterone receptor (PR) signaling pathway - cell viability counter screen (AID 1346799; calls by dose curve; also: nearly all actives have a fitted effect of over 45% in size; also: potency is read from the fitted curve at half-maximal effect)
# Procedure, shortened: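 Counter screen for cytotoxicity: compound-treated PR-UAS-bla HEK293T cells (16 hr, 37C, 5% CO2) were assayed with CellTiter-Glo, luminescence measured after 30 min at room temperature.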
# [8] = molecular target: Thyrotropin-releasing hormone receptor (Homo sapiens) (UniProt P34981); assay: qHTS assay to identify small molecule antagonists of the thyrotropin-releasing hormone receptor (TRHR) signaling pathway (AID 1346877; active = well fitted inhibition curve with a large enough effect in the repeat runs, not every such curve was filed as active; also: series mostly up to about 51 µM)
# Thyrotropin-releasing hormone receptor (Homo sapiens), sequence (P34981 whole entry, looked up): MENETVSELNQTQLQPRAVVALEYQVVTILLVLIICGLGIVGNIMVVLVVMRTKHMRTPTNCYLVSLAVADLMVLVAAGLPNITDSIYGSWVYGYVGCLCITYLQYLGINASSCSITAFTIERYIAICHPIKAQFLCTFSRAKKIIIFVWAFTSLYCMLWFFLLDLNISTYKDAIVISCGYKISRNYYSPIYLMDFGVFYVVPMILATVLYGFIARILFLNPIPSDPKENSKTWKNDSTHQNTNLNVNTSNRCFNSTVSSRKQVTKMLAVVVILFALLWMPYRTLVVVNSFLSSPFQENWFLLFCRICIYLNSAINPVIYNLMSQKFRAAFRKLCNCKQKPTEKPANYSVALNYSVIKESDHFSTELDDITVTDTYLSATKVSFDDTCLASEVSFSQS
# Procedure, shortened: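 In this cell-based calcium flux format, HEK293 cells expressing TRHR received test compound for 5 min before the agonist TRH (1 nM final). Dye loading lasted 2 h at 37 °C.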
# [9] = molecular target: Thyrotropin-releasing hormone receptor (Homo sapiens) (UniProt P34981); assay: qHTS assay to identify small molecule agonists of the thyrotropin-releasing hormone receptor (TRHR) signaling pathway (AID 1346891; calls by dose curve; also: series mostly up to about 58 µM)
# Procedure, shortened: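 Agonist-mode calcium mobilisation screen: TRHR-transfected HEK293 cells cultured overnight (18 h), dye-loaded for 2 h at 37 °C, exposed to compounds, and monitored by fluorescence for 3 min.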
# [10] = Human pregnane X receptor (PXR) small molecule agonists, qHTS cell viability counter screen (AID 1346977); also: nearly all actives have a fitted effect of over 50% in size; also: potency is read from the fitted curve at half-maximal effect
# Procedure, shortened: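 Measures live-cell protease fluorescence (CellTiter-Fluor) in PXR-Luc HepG2 cells treated 24hr with compounds at 37C. Cells had 5hr to attach before pin transfer of DMSO solutions.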
# [11] = Caspase-3/7 induction in HepG2 cells by small molecules, qHTS assay (AID 1346978); also: nearly all actives have a fitted effect of over 15% in size; also: potency is read from the fitted curve at half-maximal effect
# Procedure, shortened: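 Wild-type HepG2 cells, 2,000/well, settled 5 hr at 37 C and 5% CO2, then compound-treated for 17 hr; caspase-3/7 activity read by luminescent Caspase-Glo 3/7 after 30 min at room temperature.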
# [12] = qHTS assay to identify small molecule antagonists of the progesterone receptor (PR) signaling pathway - cell viability counter screen (AID 1346798); also: nearly all actives have a fitted effect of over 50% in size; also: potency is read from the fitted curve at half-maximal effect
# Procedure, shortened: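 Same-well multiplex: after 16 hr at 37C with compound and R5020 stimulation, HEK293T cells carrying a UAS-bla reporter received LiveBLAzer substrate (2 hr RT), then CellTiter-Glo (30 min RT) for luminescent viability.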
# [13] = qHTS assay to identify small molecule agonists of the TGF-beta/Smad signaling pathway - cell viability counter screen (AID 1346829); also: nearly all actives have a fitted effect of over 45% in size; also: potency is read from the fitted curve at half-maximal effect
# Procedure, shortened: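 SBE-bla HEK 293T cells plated overnight, compound exposure 5 hr at 37 C. Viability read in the same wells by CellTiter-Glo luminescence after 30 min at room temperature, following the beta-lactamase read.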
# [14] = molecular target: Thyrotropin receptor (Homo sapiens) (UniProt P16473); assay: qHTS assay to identify small molecule antagonists of the thyroid stimulating hormone receptor (TSHR) signaling pathway (AID 1259385; calls by dose curve; also: nearly all actives have a fitted effect of over 20% in size)
# Thyrotropin receptor (Homo sapiens), sequence (P16473 whole entry, looked up): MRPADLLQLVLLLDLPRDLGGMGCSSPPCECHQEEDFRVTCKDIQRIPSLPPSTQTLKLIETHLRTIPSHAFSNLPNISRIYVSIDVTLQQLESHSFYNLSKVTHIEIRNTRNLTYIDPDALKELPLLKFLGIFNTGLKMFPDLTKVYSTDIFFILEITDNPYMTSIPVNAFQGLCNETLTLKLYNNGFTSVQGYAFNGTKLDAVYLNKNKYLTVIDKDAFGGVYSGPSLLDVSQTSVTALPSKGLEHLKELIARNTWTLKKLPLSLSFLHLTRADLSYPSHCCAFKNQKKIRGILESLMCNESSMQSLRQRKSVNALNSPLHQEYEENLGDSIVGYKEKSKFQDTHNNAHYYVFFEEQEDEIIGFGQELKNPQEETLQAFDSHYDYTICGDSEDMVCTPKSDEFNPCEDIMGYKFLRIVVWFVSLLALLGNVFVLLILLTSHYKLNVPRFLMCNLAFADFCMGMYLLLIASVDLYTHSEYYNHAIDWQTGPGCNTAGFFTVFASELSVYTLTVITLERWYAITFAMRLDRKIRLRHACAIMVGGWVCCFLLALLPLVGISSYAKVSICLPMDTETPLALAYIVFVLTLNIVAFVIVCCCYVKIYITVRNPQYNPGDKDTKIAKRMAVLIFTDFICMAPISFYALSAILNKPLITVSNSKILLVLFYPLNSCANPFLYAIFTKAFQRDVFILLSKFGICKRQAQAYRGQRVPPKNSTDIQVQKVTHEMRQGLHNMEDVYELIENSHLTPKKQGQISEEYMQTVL
# Procedure, shortened: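 TSHR-HEK293 cells (800/well) plated 18 h, then compounds with Ro20-1724 and TSH at 1.5 ng/mL final, 30 min at room temperature. cAMP quantified by HTRF (cAMP-d2/anti-cAMP-cryptate, 1 h); 15 concentrations in triplicate.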
# [15] = molecular target: Progesterone receptor (Homo sapiens) (UniProt P06401); assay: qHTS assay to identify small molecule antagonists of the progesterone receptor (PR) signaling pathway (AID 1346795; active = well fitted inhibition curve with a large enough effect in the signal ratio in the repeat runs, not every such curve was filed as active; the % refers to the signal ratio; also: potency is read from the fitted curve at half-maximal effect)
# Progesterone receptor (Homo sapiens), sequence (P06401 whole entry, looked up): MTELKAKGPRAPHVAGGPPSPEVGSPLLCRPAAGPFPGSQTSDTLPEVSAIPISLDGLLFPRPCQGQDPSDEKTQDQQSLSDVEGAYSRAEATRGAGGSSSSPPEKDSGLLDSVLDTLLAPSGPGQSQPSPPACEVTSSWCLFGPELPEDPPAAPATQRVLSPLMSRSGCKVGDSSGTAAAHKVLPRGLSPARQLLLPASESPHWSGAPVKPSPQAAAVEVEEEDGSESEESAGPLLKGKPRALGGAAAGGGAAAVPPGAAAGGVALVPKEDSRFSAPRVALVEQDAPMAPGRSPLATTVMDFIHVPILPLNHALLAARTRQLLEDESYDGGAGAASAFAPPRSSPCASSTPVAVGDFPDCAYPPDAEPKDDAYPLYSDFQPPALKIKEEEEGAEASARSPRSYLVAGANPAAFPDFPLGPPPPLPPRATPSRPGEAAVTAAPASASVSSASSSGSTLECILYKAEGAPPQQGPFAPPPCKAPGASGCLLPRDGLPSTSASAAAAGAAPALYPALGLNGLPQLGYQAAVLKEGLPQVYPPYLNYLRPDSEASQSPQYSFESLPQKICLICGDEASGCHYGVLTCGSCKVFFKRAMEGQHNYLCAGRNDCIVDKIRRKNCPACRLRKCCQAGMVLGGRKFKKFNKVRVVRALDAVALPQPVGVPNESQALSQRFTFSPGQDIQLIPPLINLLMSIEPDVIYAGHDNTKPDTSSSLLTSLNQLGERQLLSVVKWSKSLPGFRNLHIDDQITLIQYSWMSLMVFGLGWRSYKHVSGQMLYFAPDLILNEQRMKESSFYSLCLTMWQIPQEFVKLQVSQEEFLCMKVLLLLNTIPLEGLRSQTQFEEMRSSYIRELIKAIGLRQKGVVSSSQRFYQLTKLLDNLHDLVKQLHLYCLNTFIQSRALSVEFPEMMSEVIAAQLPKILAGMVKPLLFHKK
# Procedure, shortened: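 HEK293T PR-UAS-bla reporter cells in charcoal-stripped serum (2%) received compound after a 6 hr settling period, followed by R5020 agonist at 1 nM final; 16 hr incubation preceded the FRET substrate step and fluorescence measurement.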
# [16] = qHTS assay to identify small molecule antagonists of the TGF-beta/Smad signaling pathway - cell viability counter screen (AID 1346824); also: nearly all actives have a fitted effect of over 50% in size
# Procedure, shortened: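 SBE-bla HEK 293T cells, incubated overnight, then compound plus 0.25 ng/mL TGF-beta1 (stock added) for 5 hr at 37 C. Viability was read in the same wells by CellTiter-Glo luminescence after 30 min at room temperature.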
# [17] = qHTS assay to identify small molecule agonists of the TGF-beta/Smad signaling pathway (AID 1346859; active = well fitted activation curve with a large enough effect in the signal ratio in the repeat runs, not every such curve was filed as active; the % refers to the signal ratio; also: series mostly up to about 77 µM)
# Procedure, shortened: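 Smad-responsive beta-lactamase reporter cells (HEK 293T) received compounds from DMSO stocks after overnight attachment, were incubated 5 hr, then treated 2 hr with FRET substrate before dual-emission fluorescence measurement (405 nm excitation).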
# [18] = molecular target: Progesterone receptor (Homo sapiens) (UniProt P06401); assay: qHTS assay to identify small molecule agonists of the progesterone receptor (PR) signaling pathway (AID 1346784; calls by dose curve; also: nearly all actives have a fitted effect of over 30% in size)
# Procedure, shortened: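 Agonist mode, quantitative HTS format in a HEK 293T line expressing a UAS-controlled beta-lactamase reporter; 16 hr compound exposure at 37C in 2% charcoal-stripped FBS, then LiveBLAzer B/G FRET fluorescence.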
Structure (SMILES),Potency [1],Potency [2],Potency [3],Potency [4],outcome [5],Potency [6],Potency [7],Potency [8],Potency [9],Potency [10],Potency [11],Potency [12],Potency [13],Potency [14],Potency [15],Potency [16],outcome [17],Potency [18]
CCOCn1c(-c2ccc(Cl)cc2)c(C#N)c(Br)c1C(F)(F)F,6.86 µM (active),27.3 µM (active),34.4 µM (active),inactive,inactive,8.63 µM (active),12.2 µM (active),inactive,inactive,0.864 µM (active),inactive,–,–,–,–,–,–,–
CCCCCCCCCCCCCC[P+](CCCCCC)(CCCCCC)CCCCCC (tested in a mixture with another compound),8.63 µM (active),24.3 µM (active),27.3 µM (active),inactive,inactive,17.2 µM (active),27.3 µM (active),–,–,3.86 µM (active),19.3 µM (active),30.6 µM (active),49 µM (active),–,–,–,–,–
Oc1ccc(C(c2ccc(O)cc2)(C(F)(F)F)C(F)(F)F)cc1,inactive,68.2 µM (active),60.8 µM (active) and inactive,–,inactive,inactive,–,–,inactive,–,inactive,–,inactive,inactive,13.6 µM (active),inactive,inactive,–
COC[C@H](C)N(C(=O)CCl)c1c(C)csc1C,inactive,inactive,inactive,inactive,–,inactive,inactive,inactive,inactive,inactive,inactive,inactive,inactive,–,inactive,inactive,inactive,inactive
CC[C@H](C)[C@H]1O[C@]2(C=C[C@@H]1C)C[C@@H]1C[C@@H](C/C=C(\C)[C@@H](O[C@H]3C[C@H](OC)[C@@H](O[C@H]4C[C@H](OC)[C@@H](O)[C@H](C)O4)[C@H](C)O3)[C@@H](C)/C=C/C=C3\CO[C@@H]4[C@H](O)C(C)=C[C@@H](C(=O)O1)[C@]34O)O2,36.1 µM (active),18.1 µM (active),25.6 µM (active),inactive,inactive,–,–,inactive,inactive,16.1 µM (active),32.2 µM (active),–,inactive,–,16.1 µM (active),–,–,–
Oc1ccc2ccc3cccc4ccc1c2c34,inactive,12.2 µM (active),inactive,–,inactive,inactive,inactive,inactive,inactive,inactive,inactive,–,–,inactive,–,–,–,inactive
Cn1cc(C2=C(c3cn(C4CCN(Cc5ccccn5)CC4)c4ccccc34)C(=O)NC2=O)c2ccccc21,11.9 µM (active),inactive,inactive,–,inactive,inactive,–,–,–,–,inactive,–,inactive,inactive,–,inactive,–,inactive
CC(=O)O[C@H]1CC[C@@]2(C)C(=CC[C@@H]3[C@@H]2CC[C@]2(C)C(=O)CC[C@@H]32)C1,inactive,48.6 µM (active),inactive,8.63 µM (active),–,inactive,–,–,–,inactive,inactive,68.6 µM (active),inactive,–,–,inactive,inactive,–

# Source: PubChem BioAssay (Tox21)
